# Like-named read-outs stand apart in the source and are kept apart here.
# Columns and labels:
# NEK11 = conditions: concentration: 1 μM, replicates: in singlicate; n = 1
# NEK1 = conditions: concentration: 1 μM, replicates: in singlicate; n = 1
# NEK2 = conditions: concentration: 1 μM, replicates: in singlicate; n = 1
# NEK3 = conditions: concentration: 1 μM, replicates: in singlicate; n = 1
# NEK4 = conditions: concentration: 1 μM, replicates: in singlicate; n = 1
# NEK5 = conditions: concentration: 1 μM, replicates: in singlicate; n = 1
# NEK6 = conditions: concentration: 1 μM, replicates: in singlicate; n = 1
# NEK7 = conditions: concentration: 1 μM, replicates: in singlicate; n = 1
# NEK9 = conditions: concentration: 1 μM, replicates: in singlicate; n = 1
# NIK = test system: T1, NIK; conditions: concentration: 1 μM, replicates: in singlicate; n = 1
# T1 construct: gene MAP3K14
# NIM1 = test system: T2, NIM1; conditions: concentration: 1 μM, replicates: in singlicate; n = 1
# T2 construct: gene MGC42105
# NLK = conditions: concentration: 1 μM, replicates: in singlicate; n = 1
# OSR1 = test system: T3, OSR1; conditions: concentration: 1 μM, replicates: in singlicate; n = 1
# T3 construct: gene OXSR1
# PAK1 = conditions: concentration: 1 μM, replicates: in singlicate; n = 1
# PAK2 = conditions: concentration: 1 μM, replicates: in singlicate; n = 1
# PAK3 = conditions: concentration: 1 μM, replicates: in singlicate; n = 1
# PAK4 = conditions: n = 1
# PAK6 = conditions: concentration: 1 μM, replicates: in singlicate; n = 1
# PAK7 = conditions: concentration: 1 μM, replicates: in singlicate; n = 1
# PCTK1 = test system: T4, PCTK1; conditions: concentration: 1 μM, replicates: in singlicate; n = 1
# T4 construct: gene CDK16
# [1] = concentration: 1 μM, replicates: in singlicate
# 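Note: KINOMEscan kinase panel screen.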
compound,measurement,setting,value
COc1cc(Nc2ccnc3cc(-c4ccncc4)ccc23)cc(OC)c1OC.Cl [GW494610],%Inh,NEK11,8%
same,%Inh,NEK1,0%
same,%Inh,NEK2,0%
same,%Inh,NEK3,0%
same,%Inh,NEK4,0%
same,%Inh,NEK5,5%
same,%Inh,NEK6,1%
same,%Inh,NEK7,0%
same,%Inh,NEK9,4%
same,%Inh,NIK,0%
same,%Inh,NIM1,23%
same,%Inh,NLK,92.8%
same,%Inh,OSR1,100%
same,%Inh,PAK1,0%
same,%Inh,PAK2,0%
same,%Inh,PAK3,0%
same,%Inh,PAK4; [1],0%
same,%Inh,PAK6,0%
same,%Inh,PAK7,0%
same,%Inh,PCTK1,0%
CN(C)c1ncnc2nc[nH]c12 [SKF-31736],%Inh,NEK11,0%
same,%Inh,NEK1,0%
same,%Inh,NEK2,0%
same,%Inh,NEK3,41%
same,%Inh,NEK4,0%
same,%Inh,NEK5,12%
same,%Inh,NEK6,0%
same,%Inh,NEK7,0%
same,%Inh,NEK9,0%
same,%Inh,NIK,51%
same,%Inh,NIM1,4%
same,%Inh,NLK,0%
same,%Inh,OSR1,0%
same,%Inh,PAK1,8%
same,%Inh,PAK2,43%
same,%Inh,PAK3,12%
same,%Inh,PAK4; [1],6%
same,%Inh,PAK6,0%
same,%Inh,PAK7,15%
same,%Inh,PCTK1,17%
CCn1c(-c2nonc2N)nc2c(-c3ccccc3)ncc(OCCCN)c21.O=C(O)C(F)(F)F.O=C(O)C(F)(F)F [GSK260205],%Inh,NEK11,1%
same,%Inh,NEK1,0%
same,%Inh,NEK2,1%
same,%Inh,NEK3,7%
same,%Inh,NEK4,21%
same,%Inh,NEK5,1%
same,%Inh,NEK6,0%
same,%Inh,NEK7,0%
same,%Inh,NEK9,0%
same,%Inh,NIK,30%
same,%Inh,NIM1,39%
same,%Inh,NLK,94.5%
same,%Inh,OSR1,3%
same,%Inh,PAK1,2%
same,%Inh,PAK2,31%
same,%Inh,PAK3,49%
same,%Inh,PAK4; [1],0%
same,%Inh,PAK6,0%
same,%Inh,PAK7,0%
same,%Inh,PCTK1,0%
Cc1ccc(NC(=O)c2ccc(Cl)c(Cl)c2)cc1-c1ccc(C(=O)Nc2ccncc2)cc1 [GSK1398460],%Inh,NEK11,0%
same,%Inh,NEK1,16%
same,%Inh,NEK2,2%
same,%Inh,NEK3,16%
same,%Inh,NEK4,0%
same,%Inh,NEK5,0%
same,%Inh,NEK6,0%
same,%Inh,NEK7,0%
same,%Inh,NEK9,7%
same,%Inh,NIK,0%
same,%Inh,NIM1,0%
same,%Inh,NLK,43%
same,%Inh,OSR1,6%
same,%Inh,PAK1,19%
same,%Inh,PAK2,19%
same,%Inh,PAK3,20%
same,%Inh,PAK4; [1],0%
same,%Inh,PAK6,0%
same,%Inh,PAK7,1%
same,%Inh,PCTK1,0%
CC(C)c1nc(-c2cccc(NS(=O)(=O)c3c(F)cccc3F)c2)c(-c2ccnc(Nc3ccc(N4CCOCC4)nc3)n2)s1.Cl [GSK1723980],%Inh,NEK11,97.8%
same,%Inh,NEK1,0%
same,%Inh,NEK2,48%
same,%Inh,NEK3,0%
same,%Inh,NEK4,6%
same,%Inh,NEK5,0%
same,%Inh,NEK6,55%
same,%Inh,NEK7,76%
same,%Inh,NEK9,88%
same,%Inh,NIK,95.4%
same,%Inh,NIM1,0%
same,%Inh,NLK,97%
same,%Inh,OSR1,4%
same,%Inh,PAK1,19%
same,%Inh,PAK2,16%
same,%Inh,PAK3,73%
same,%Inh,PAK4; [1],0%
same,%Inh,PAK6,0%
same,%Inh,PAK7,0%
same,%Inh,PCTK1,99.9%
Cc1ccc(C)c(NC(=O)Nc2ccc(C)c(-c3ccc(C(=O)Nc4ccncc4)cc3)c2)c1 [GSK1398473],%Inh,NEK11,0%
same,%Inh,NEK1,0%
same,%Inh,NEK2,1%
same,%Inh,NEK3,5%
same,%Inh,NEK4,0%
same,%Inh,NEK5,8%
same,%Inh,NEK6,1%
same,%Inh,NEK7,0%
same,%Inh,NEK9,7%
same,%Inh,NIK,4%
same,%Inh,NIM1,1%
same,%Inh,NLK,50%
same,%Inh,OSR1,2%
same,%Inh,PAK1,21%
same,%Inh,PAK2,15%
same,%Inh,PAK3,15%
same,%Inh,PAK4; [1],0%
same,%Inh,PAK6,0%
same,%Inh,PAK7,0%
same,%Inh,PCTK1,13%
CCOc1nccc(-c2c(-c3ccc(F)cc3)ncn2C2CCNCC2)n1 [SB-249175],%Inh,NEK11,50%
same,%Inh,NEK1,9%
same,%Inh,NEK2,0%
same,%Inh,NEK3,13%
same,%Inh,NEK4,0%
same,%Inh,NEK5,31%
same,%Inh,NEK6,4%
same,%Inh,NEK7,10%
same,%Inh,NEK9,7%
same,%Inh,NIK,5%
same,%Inh,NIM1,44%
same,%Inh,NLK,45%
same,%Inh,OSR1,47%
same,%Inh,PAK1,6%
same,%Inh,PAK2,29%
same,%Inh,PAK3,0%
same,%Inh,PAK4; [1],32%
same,%Inh,PAK6,3%
same,%Inh,PAK7,6%
same,%Inh,PCTK1,26%
Cn1cc(-c2ccc3c(c2)CCN3C(=O)Cc2cc(F)cc(C(F)(F)F)c2)c2c(N)ncnc21 [GSK2635225],%Inh,NEK11,8%
same,%Inh,NEK1,9%
same,%Inh,NEK2,18%
same,%Inh,NEK3,0%
same,%Inh,NEK4,13%
same,%Inh,NEK5,0%
same,%Inh,NEK6,6%
same,%Inh,NEK7,0%
same,%Inh,NEK9,25%
same,%Inh,NIK,15%
same,%Inh,NIM1,20%
same,%Inh,NLK,14%
same,%Inh,OSR1,0%
same,%Inh,PAK1,13%
same,%Inh,PAK2,0%
same,%Inh,PAK3,16%
same,%Inh,PAK4; [1],2%
same,%Inh,PAK6,4%
same,%Inh,PAK7,16%
same,%Inh,PCTK1,7%
COc1ccc(C2=C(Nc3cccc(O)c3)C(=O)NC2=O)cc1 [SB-390766],%Inh,NEK11,19%
same,%Inh,NEK1,0%
same,%Inh,NEK2,0%
same,%Inh,NEK3,18%
same,%Inh,NEK4,5%
same,%Inh,NEK5,34%
same,%Inh,NEK6,0%
same,%Inh,NEK7,0%
same,%Inh,NEK9,0%
same,%Inh,NIK,6%
same,%Inh,NIM1,0%
same,%Inh,NLK,35%
same,%Inh,OSR1,4%
same,%Inh,PAK1,15%
same,%Inh,PAK2,12%
same,%Inh,PAK3,30%
same,%Inh,PAK4; [1],0%
same,%Inh,PAK6,10%
same,%Inh,PAK7,0%
same,%Inh,PCTK1,5%
O=C1NC(=O)C(c2ccccc2Cl)=C1Nc1cccc(Cl)c1 [SB-342409],%Inh,NEK11,0%
same,%Inh,NEK1,5%
same,%Inh,NEK2,10%
same,%Inh,NEK3,56%
same,%Inh,NEK4,11%
same,%Inh,NEK5,7%
same,%Inh,NEK6,1%
same,%Inh,NEK7,16%
same,%Inh,NEK9,20%
same,%Inh,NIK,0%
same,%Inh,NIM1,4%
same,%Inh,NLK,22%
same,%Inh,OSR1,2%
same,%Inh,PAK1,24%
same,%Inh,PAK2,17%
same,%Inh,PAK3,0%
same,%Inh,PAK4; [1],0%
same,%Inh,PAK6,7%
same,%Inh,PAK7,0%
same,%Inh,PCTK1,34%
COc1ccc(NC(=O)c2ccoc2)cc1-c1ccc(C(=O)NCC2CC2)cc1 [GW810437],%Inh,NEK11,0%
same,%Inh,NEK1,0%
same,%Inh,NEK2,0%
same,%Inh,NEK3,37%
same,%Inh,NEK4,0%
same,%Inh,NEK5,0%
same,%Inh,NEK6,0%
same,%Inh,NEK7,0%
same,%Inh,NEK9,7%
same,%Inh,NIK,40%
same,%Inh,NIM1,41%
same,%Inh,NLK,11%
same,%Inh,OSR1,17%
same,%Inh,PAK1,0%
same,%Inh,PAK2,44%
same,%Inh,PAK3,24%
same,%Inh,PAK4; [1],0%
same,%Inh,PAK6,0%
same,%Inh,PAK7,10%
same,%Inh,PCTK1,4%
Cc1nn2c(=O)cc(N3CCO[C@H](C)C3)nc2n1Cc1cccc(Cl)c1Cl [GSK2373693],%Inh,NEK11,0%
same,%Inh,NEK1,0%
same,%Inh,NEK2,18%
same,%Inh,NEK3,0%
same,%Inh,NEK4,0%
same,%Inh,NEK5,75%
same,%Inh,NEK6,0%
same,%Inh,NEK7,0%
same,%Inh,NEK9,0%
same,%Inh,NIK,21%
same,%Inh,NIM1,11%
same,%Inh,NLK,78%
same,%Inh,OSR1,83%
same,%Inh,PAK1,2%
same,%Inh,PAK2,10%
same,%Inh,PAK3,36%
same,%Inh,PAK4; [1],0%
same,%Inh,PAK6,52%
same,%Inh,PAK7,0%
same,%Inh,PCTK1,7%
Cc1cccc(Nc2nc(NCCN)ncc2C(N)=O)c1 [GSK1292139],%Inh,NEK11,3%
same,%Inh,NEK1,0%
same,%Inh,NEK2,0%
same,%Inh,NEK3,31%
same,%Inh,NEK4,29%
same,%Inh,NEK5,47%
same,%Inh,NEK6,0%
same,%Inh,NEK7,0%
same,%Inh,NEK9,18%
same,%Inh,NIK,0%
same,%Inh,NIM1,29%
same,%Inh,NLK,0%
same,%Inh,OSR1,15%
same,%Inh,PAK1,16%
same,%Inh,PAK2,48%
same,%Inh,PAK3,16%
same,%Inh,PAK4; [1],93%
same,%Inh,PAK6,76%
same,%Inh,PAK7,98.6%
same,%Inh,PCTK1,3%
CCNC(=O)/C=C/c1n[nH]c2cc(Sc3ccccc3C(=O)NC)ccc12,%Inh,NEK11,0%
same,%Inh,NEK1,0%
same,%Inh,NEK2,0%
same,%Inh,NEK3,26%
same,%Inh,NEK4,0%
same,%Inh,NEK5,5%
same,%Inh,NEK6,38%
same,%Inh,NEK7,0%
same,%Inh,NEK9,0%
same,%Inh,NIK,0%
same,%Inh,NIM1,2%
same,%Inh,NLK,57%
same,%Inh,OSR1,0%
same,%Inh,PAK1,0%
same,%Inh,PAK2,0%
same,%Inh,PAK3,0%
same,%Inh,PAK4; [1],0%
same,%Inh,PAK6,4%
same,%Inh,PAK7,20%
same,%Inh,PCTK1,7%
Cc1cccc(Nc2nc(N[C@H]3CCCC[C@H]3N)ncc2C(N)=O)c1.Cl [GSK986310],%Inh,NEK11,0%
same,%Inh,NEK1,2%
same,%Inh,NEK2,15%
same,%Inh,NEK3,19%
same,%Inh,NEK4,24%
same,%Inh,NEK5,13%
same,%Inh,NEK6,10%
same,%Inh,NEK7,8%
same,%Inh,NEK9,25%
same,%Inh,NIK,23%
same,%Inh,NIM1,18%
same,%Inh,NLK,27%
same,%Inh,OSR1,33%
same,%Inh,PAK1,40%
same,%Inh,PAK2,70%
same,%Inh,PAK3,55%
same,%Inh,PAK4; 1 µM,95.4%
same,%Inh,PAK6,89%
same,%Inh,PAK7,99.5%
same,%Inh,PCTK1,10%
N#Cc1cnc2cc(-c3cnc(CNCCN4CCOCC4)s3)ccc2c1Nc1ccc(Oc2ccccc2)cc1 [GW664114],%Inh,NEK11,25%
same,%Inh,NEK1,0%
same,%Inh,NEK2,82%
same,%Inh,NEK3,20%
same,%Inh,NEK4,1%
same,%Inh,NEK5,0%
same,%Inh,NEK6,0%
same,%Inh,NEK7,0%
same,%Inh,NEK9,17%
same,%Inh,NIK,0%
same,%Inh,NIM1,12%
same,%Inh,NLK,0%
same,%Inh,OSR1,0%
same,%Inh,PAK1,10%
same,%Inh,PAK2,0%
same,%Inh,PAK3,21%
same,%Inh,PAK4; [1],0%
same,%Inh,PAK6,10%
same,%Inh,PAK7,2%
same,%Inh,PCTK1,28%

# Source: PMC5540273 (PLoS ONE, 2017)
